Data taken from PubChem BioAssay AID1159580 (chemical genetic matrix, 2015).
The campaign covered roughly 5,500 compounds. About 2,000 (36%) were called active. Not shown: some 18% with an inconclusive outcome. Cut-off read from the data, not from the text of the source: active = normalized growth mostly below about 0.91 (no sharp cut-off); inconclusive = no clear call, values can overlap the other calls; inactive = mostly above about 0.92. The list shows a part of the results.

Assay: chemical genetic growth profiling, strain panel (AID 1159580);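 note: tested at 20 µM; growth read once vehicle control cultures reached saturation at 30 °C; 1 = growth at the plate median or of vehicle wells; lower values mean less growth of the strain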
Conditions: growth OD

Measured: normalized growth

CC(CN1c2ccccc2Sc2cccnc21)N(C)C (stereo not given)
inactive: S. cerevisiae deletion strains, locus YAL013W, strain DEP1, hits give low values 1.02 | S. cerevisiae deletion strains, locus YBR021W, strain FUR4, hits give low values 0.987 | S. cerevisiae deletion strains, locus YBR229C, strain ROT2, hits give low values 1.02 | S. cerevisiae deletion strains, locus YCL029C, strain bik1, hits give low values 0.988 | S. cerevisiae deletion strains, locus YDL035C, strain GPR1, hits give low values 1.02 | S. cerevisiae deletion strains, locus YDL074C, strain BRE1, hits give low values 1.04 | S. cerevisiae deletion strains, locus YDL101C, strain DUN1, hits give low values 1.03 | S. cerevisiae deletion strains, locus YDL134C, strain PPH21, hits give low values 1.01 | S. cerevisiae deletion strains, locus YDL192W, strain arf1, hits give low values 0.993 | S. cerevisiae deletion strains, locus YDR101C, strain arx1, hits give low values 0.979 | S. cerevisiae deletion strains, locus YDR150W, strain NUM1, hits give low values 1.02 | S. cerevisiae deletion strains, locus YDR162C, strain NBP2, hits give low values 1.04 | S. cerevisiae deletion strains, locus YDR318W, strain mcm21, hits give low values 0.983 | S. cerevisiae deletion strains, locus YDR388W, hits give low values 0.994 | S. cerevisiae deletion strains, locus YDR502C, strain sam2, hits give low values 1.01 | S. cerevisiae deletion strains, locus YEL061C, strain CIN8, hits give low values 1.02 | S. cerevisiae deletion strains, locus YER110C, hits give low values 0.978 | S. cerevisiae deletion strains, locus YER155C, strain BEM2, hits give low values 1.01 | S. cerevisiae deletion strains, locus YER167W, strain BCK2, hits give low values 1.02 | S. cerevisiae deletion strains, locus YGL078C, strain dbp3, hits give low values 0.988 | S. cerevisiae deletion strains, locus YGL086W, strain mad1, hits give low values 0.992 | S. cerevisiae deletion strains, locus YGL248W, strain PDE1, hits give low values 1.02 | S. cerevisiae deletion strains, locus YGR078C, strain PAC10, hits give low values 1.02 | S. cerevisiae deletion strains, locus YGR135W, strain pre9, hits give low values 1.01 | S. cerevisiae deletion strains, locus YGR229C, strain SMI1, hits give low values 1.05 | S. cerevisiae deletion strains, locus YGR252W, strain gcn5, hits give low values 0.956 | S. cerevisiae deletion strains, locus YHR030C, strain SLT2, hits give low values 1.01 | S. cerevisiae deletion strains, locus YHR079C, strain IRE1 (second series), hits give low values 0.999 | S. cerevisiae deletion strains, locus YHR094C, strain hxt1, hits give low values 1 | S. cerevisiae deletion strains, locus YHR129C, strain ARP1, hits give low values 1 | S. cerevisiae deletion strains, locus YHR200W, strain rpn10, hits give low values 0.995 | S. cerevisiae deletion strains, locus YIL066C, strain RNR3, hits give low values 1.01 | S. cerevisiae deletion strains, locus YIL073C, strain SPO22, hits give low values 0.999 | S. cerevisiae deletion strains, locus YIL125W, strain kgd1, hits give low values 0.999 | S. cerevisiae deletion strains, locus YIR030C, strain dcg1, hits give low values 0.992 | S. cerevisiae deletion strains, locus YJL095W, strain BCK1, hits give low values 1.01 | S. cerevisiae deletion strains, locus YJL134W, strain LCB3, hits give low values 1.05 | S. cerevisiae deletion strains, locus YJL168C, strain set2, hits give low values 0.998 | S. cerevisiae deletion strains, locus YJL187C, strain SWE1 (second series), hits give low values 1.02 | S. cerevisiae deletion strains, locus YJR043C, strain POL32, hits give low values 1.01 | S. cerevisiae deletion strains, locus YJR075W, strain HOC1, hits give low values 1.02 | S. cerevisiae deletion strains, locus YKL009W, strain mrt4, hits give low values 1 | S. cerevisiae deletion strains, locus YKL068W, hits give low values 1 | S. cerevisiae deletion strains, locus YKL085W, strain MDH1 (second series), hits give low values 0.995 | S. cerevisiae deletion strains, locus YKL085W, strain MDH1, hits give low values 0.995 | S. cerevisiae deletion strains, locus YKL190W, strain CNB1, hits give low values 1.03 | S. cerevisiae deletion strains, locus YKR001C, strain vps1, hits give low values 0.999 | S. cerevisiae deletion strains, locus YLR039C, strain RIC1, hits give low values 1.06 | S. cerevisiae deletion strains, locus YLR058C, strain SHM2, hits give low values 1.01 | S. cerevisiae deletion strains, locus YLR102C, strain apc9, hits give low values 0.991 | S. cerevisiae deletion strains, locus YLR262C, strain YPT6, hits give low values 1.15 | S. cerevisiae deletion strains, locus YLR268W, strain sec22, hits give low values 0.998 | S. cerevisiae deletion strains, locus YLR330W, strain CHS5, hits give low values 1.01 | S. cerevisiae deletion strains, locus YLR342W, strain FKS1 (second series), hits give low values 1.03 | S. cerevisiae deletion strains, locus YLR371W, strain rom2, hits give low values 0.995 | S. cerevisiae deletion strains, locus YLR418C, strain cdc73, hits give low values 1.04 | S. cerevisiae deletion strains, locus YML016C, strain PPZ1, hits give low values 1.02 | S. cerevisiae deletion strains, locus YML032C, strain rad52, hits give low values 0.989 | S. cerevisiae deletion strains, locus YML124C, strain tub3, hits give low values 0.998 | S. cerevisiae deletion strains, locus YMR078C, strain ctf18, hits give low values 0.999 | S. cerevisiae deletion strains, locus YMR223W, strain ubp8, hits give low values 0.995 | S. cerevisiae deletion strains, locus YMR263W, strain SAP30, hits give low values 1.03 | S. cerevisiae deletion strains, locus YMR307W, strain GAS1, hits give low values 1.06 | S. cerevisiae deletion strains, locus YNL067W, strain RPL9B, hits give low values 1.02 | S. cerevisiae deletion strains, locus YNL128W, strain TEP1, hits give low values 1.02 | S. cerevisiae deletion strains, locus YNL153C, strain GIM3, hits give low values 1.03 | S. cerevisiae deletion strains, locus YNL233W, strain BNI4, hits give low values 1.01 | S. cerevisiae deletion strains, locus YNL250W, strain rad50, hits give low values 0.992 | S. cerevisiae deletion strains, locus YNL271C, strain bni1, hits give low values 1.01 | S. cerevisiae deletion strains, locus YNL298W, strain CLA4, hits give low values 0.988 | S. cerevisiae deletion strains, locus YNL307C, strain MCK1, hits give low values 0.991 | S. cerevisiae deletion strains, locus YNL322C, strain KRE1, hits give low values 1.01 | S. cerevisiae deletion strains, locus YNR052C, strain pop2, hits give low values 0.994 | S. cerevisiae deletion strains, locus YOL006C, strain TOP1, hits give low values 1.03 | S. cerevisiae deletion strains, locus YOL012C, strain htz1 0.957 | S. cerevisiae deletion strains, locus YOL147C, strain pex11, hits give low values 0.991 | S. cerevisiae deletion strains, locus YOR061W, strain CKA2, hits give low values 1.02 | S. cerevisiae deletion strains, locus YOR069W, strain VPS5, hits give low values 1 | S. cerevisiae deletion strains, locus YOR136W, strain idh2, hits give low values 0.979 | S. cerevisiae deletion strains, locus YOR144C, strain elg1, hits give low values 0.999 | S. cerevisiae deletion strains, locus YOR184W, strain ser1, hits give low values 0.985 | S. cerevisiae deletion strains, locus YOR316C, strain cot1, hits give low values 0.997 | S. cerevisiae deletion strains, locus YPL055C, strain LGE1, hits give low values 1.04 | S. cerevisiae deletion strains, locus YPL241C, strain CIN2, hits give low values 1 | S. cerevisiae deletion strains, locus YPR119W, strain clb2, hits give low values 0.995 | S. cerevisiae deletion strains, locus YPR141C, strain kar3, hits give low values 0.997 | S. cerevisiae deletion strains, locus YPR163C, strain tif3, hits give low values 1 | S. cerevisiae deletion strains, locus YPR167C, strain met16, hits give low values 1 | S. cerevisiae deletion strains, strain wtn01, hits give low values 1.01 | S. cerevisiae strains, strain wild type, hits give low values 1.01
